In PubChem BioAssay AID808 (Columbia University Molecular Screening Center, 2007):
In all, about 93,000 compounds went through this assay and about 180 (0.19%) were called active.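 The calls were made as follows: active = activation above the screen mean plus 3 SD, with well images confirming the hit on visual review (cut at about 28% in these data, passing the limit was not always enough); inconclusive = activation above that limit but images do not confirm it; inactive = activation not above that limit.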 For the sample, actives were picked, then their nearest neighbours and some compounds at random.

Assay: potentiators of TNFa-induced VCAM1 expression, primary screen, imaging, HUVEC, TNFa stimulus, immunofluorescence (AID 808);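 also: signal is the number of cytoplasmic VCAM-1 stained grains per positive cell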
Conditions: HUVEC TNFa-stimulated VCAM-1 immunofluorescence, high-content imaging; at 2 µM; active compounds read high; scaled per plate to unstimulated/TNFa-only wells
With `COCCNS(=O)(=O)c1cc(Br)ccc1OC` the activation was 35.9% (active).
In the case of `CCOC(=O)N1CCN(C(=O)c2cc3c(ccc4ccccc43)oc2=O)CC1`, the activation is reported as -5.2% (inactive).
With `CCOC(=O)CSc1nc2c(c(=O)n(C)c(=O)n2C)n1Cc1ccccc1F` the activation was -0.2% (inactive).
With `O=C(Nc1ccncc1)c1c(F)cccc1F` the activation was 76.2% (active).
With `O=C(NCCN1CCN(Cc2ccccc2)CC1)c1cc2c(=O)[nH]c3ccccc3c2s1` the activation was 2.1% (inactive).
With `COC(=O)C1=C(C)N=C2SC(C)C(=O)N2C1/C=C/c1ccccc1` (stereo not drawn) the activation was -6.2% (inactive).
For `COc1cccc(OCc2cc(/C=N/NC(=O)c3nc(Cl)c(Cl)c(N)c3Cl)ccc2OC)c1`, the activation was -6.7% (inactive).
For `Cn1c(C(=O)OC(C(=O)NC2CCCCC2)c2ccccn2)cc2sccc21` (stereo not drawn), the activation was 7.6% (inactive).
For `CC(=O)c1ccc(Oc2cc(C)nc(-n3nc(C)cc3C)n2)cc1`, the activation was -75.8% (inactive).
With `COc1cc(/C=N/NC(=O)Nc2ccccc2)ccc1OCCOc1ccccc1C` the activation was -51.1% (inactive).
For `Cc1ccc(CCNC(=O)C2CCN(S(=O)(=O)N3CCCC3)CC2)cc1`, the activation was -9.5% (inactive).
For `CN1CCN(c2nc3c(c(=O)[nH]c(=O)n3C)n2Cc2cccc3ccccc23)CC1`, the activation was -8.9% (inactive).
For `CSc1ccc(Cl)c(C(=O)OCC(=O)N2CC(C)OC(C)C2)c1` (stereo not drawn), the activation was 4.1% (inactive).
In the case of `O=C(CO/N=C/c1ccccc1O)NNC(=O)c1ccccc1Cl`, the activation is reported as 2.1% (inactive).
For `CCOC(=O)CCP(=O)(O)C(O)(c1ccccc1)c1ccccc1`, the activation was -1.8% (inactive).
In the case of `Cc1ccc(S(=O)(=O)N2CCCC2C(=O)NCc2ccco2)cc1` (stereo not drawn), the activation is reported as 6.4% (inactive).
In the case of `COc1ccc(C(C(=O)NCc2ccccc2)N(Cc2cccs2)C(=O)c2cnccn2)cc1` (stereo not drawn), the activation is reported as -2.8% (inactive).
In the case of `O=C(Nc1ccc(Sc2ccc(Br)cc2)cc1)c1ccco1`, the activation is reported as -2.8% (inactive).
With `CCOc1ccc(NC(=O)Nc2ccc(N(C)C(C)=O)cc2)cc1` the activation was 16.6% (inactive).
For `O=C(CS(=O)(=O)c1cn(Cc2cccc(F)c2)c2ccccc12)N1CCCCC1`, the activation was -50.1% (inactive).
In the case of `CC(=O)c1cccc(S(=O)(=O)N2CCC(n3nnc4cc(F)ccc43)CC2)c1`, the activation is reported as -54.7% (inactive).
For `CCCCN=C1N/C(=C\c2ccco2)C(=O)N1c1ccccc1`, the activation was -7.6% (inactive).
In the case of `CCC(CC)c1nnc(NS(=O)(=O)Cc2ccccc2)s1`, the activation is reported as 11.2% (inactive).
With `CC1(C)C2CCC13CS(=O)(=O)NC3C2` (stereo not drawn) the activation was 19.3% (inactive).
With `Nc1nonc1-c1noc(-c2ccc(Br)o2)n1` the activation was 9.6% (inactive).
In the case of `C=CCn1c(COc2cccc3cccnc23)nnc1SCC(=O)OC`, the activation is reported as -28.4% (inactive).
For `CCC(C)(C)n1nnnc1C(c1cccs1)N1CCN(c2nc3ccccc3s2)CC1` (stereo not drawn), the activation was 0.6% (inactive).
With `CSCCC(C(=O)NC1=NCCS1)N1C(=O)c2ccccc2C1=O` (stereo not drawn) the activation was 5.7% (inactive).
With `COc1ccc(-c2c3c(=O)n(C)c(=O)n(C)c3cn2-c2cccc(OC)c2)cc1` the activation was -7.7% (inactive).
In the case of `CCN(CC)C(=O)CSC1c2ccccc2C(=O)N1c1ccccc1` (stereo not drawn), the activation is reported as -7.1% (inactive).
With `Cc1cccc(Cn2c(SCCO)nc3c2c(=O)n(C)c(=O)n3C)c1` the activation was -4.1% (inactive).
In the case of `CCC(=O)Nc1cccc(NC(=O)c2cccnc2)c1`, the activation is reported as -7.7% (inactive).
In the case of `CCCC(=O)n1nc(-c2ccccc2)nc1N`, the activation is reported as 25.9% (inactive).
With `O=C(COC(=O)c1ccc(S(=O)(=O)N2CCc3ccccc3C2)cc1)NC(=O)NCc1ccco1` the activation was -0.5% (inactive).
In the case of `Cc1nnc(SCC(=O)NC2CCCC2)s1`, the activation is reported as -13.9% (inactive).
In the case of `COc1ccc2c(c1OC)C(=O)N(c1ncn[nH]1)C2`, the activation is reported as -7.1% (inactive).
For `Cc1ccc2c(Cl)c(C(=O)NCCCn3ccnc3)sc2c1`, the activation was -28.3% (inactive).
For `C=CCn1c(COc2ccccc2F)nnc1SCC(=O)N1CC(=O)Nc2ccccc21`, the activation was -4.4% (inactive).
With `O=C(Nc1cc2c3c(c1)C1CCCC1CN3CC1CCCC21)c1ccc([N+](=O)[O-])cc1` (stereo not drawn) the activation was -2.9% (inactive).
With `CCOC(=O)c1ccc(NC(=O)CSc2ncccn2)cc1` the activation was 21.4% (inactive).
For `Cc1ccc(CNC(=O)CCCNC(=O)c2ccc(Cl)cc2)n1C`, the activation was 7.4% (inactive).
For `Cc1ccc(Cn2nnc3c(=O)n(CC(=O)N4CCCCC4)cnc32)cc1`, the activation was 5.6% (inactive).
In the case of `C=CCOc1ccc(/C=N/n2cncn2)cc1OC`, the activation is reported as 4.4% (inactive).
With `CCN(CC(=O)Nc1ccc2c(c1)OCCO2)Cc1cc(=O)oc2cc(C)c(C)cc12` the activation was 54.4% (active).
For `Cc1ccc(OCC(=O)Nc2cccc3c2CCCC3)cc1C`, the activation was -1.7% (inactive).
With `Cn1c2ccccc2c2c(C(=O)N3CCN(c4ccc(F)cc4)CC3)cn(C3CCCC3)c(=O)c21` the activation was -11.3% (inactive).
For `CCCc1nc2scc(-c3ccc(C)cc3)c2c(=O)n1N`, the activation was -5.6% (inactive).
In the case of `COCCOC(=O)C1=C(C)N=c2s/c(=C\c3cccs3)c(=O)n2C1c1cccs1` (stereo not drawn), the activation is reported as -3.2% (inactive).
In the case of `CCOc1ccc(N=C2NC(=O)S/C2=C\c2ccc(O)cc2)cc1`, the activation is reported as 29.2% (active).
With `Cc1cc(NC(=O)COc2ccc(Cl)cc2Cl)n(CCC#N)n1` the activation was 4.1% (inactive).
With `C=C(Br)CN1CCN(CC(=C)Br)CC1` the activation was 17.8% (inactive).
In the case of `c1ccc(-c2cn3cccnc3n2)cc1`, the activation is reported as -0.6% (inactive).
For `CC(=O)Nn1cc2c(=O)n(C)c(=O)n(C)c2c1`, the activation was -8.2% (inactive).
With `CCN(CC)CCCNC(=O)CCc1ccccc1` the activation was 4.1% (inactive).
In the case of `Cc1cnc(NC(=O)CSc2nnc(-c3ccccc3)n2Cc2ccccc2)s1`, the activation is reported as -2% (inactive).
For `O=C(Nc1ccc2nc3n(c(=O)c2c1)CCCCC3)c1ccccc1Cl`, the activation was -7.6% (inactive).
For `COc1ccc(CCN(Cc2cc3cccc(C)c3[nH]c2=O)C(=O)N2CCCC2)cc1OC`, the activation was -91.4% (inactive).
With `Cc1ccc(S(=O)(=O)NCCSC(C)(C)C)cc1` the activation was -9% (inactive).
For `CC(=O)Nc1ccc(S(=O)(=O)NCCc2ccccc2)cc1`, the activation was -7.2% (inactive).
In the case of `CCC(c1nnnn1Cc1ccco1)N(CCc1ccccc1)Cc1cc2cccc(C)c2[nH]c1=O` (stereo not drawn), the activation is reported as -0.4% (inactive).
In the case of `Cc1cnc(NC(=O)C2CCCC2)s1`, the activation is reported as -57.6% (inactive).
In the case of `Cc1ccc(OCc2nnc(NC(=O)OCC(C)C)s2)cc1`, the activation is reported as 0.2% (inactive).
In the case of `COCCNC(=O)c1snc2ccc(Cl)cc12`, the activation is reported as 11.1% (inactive).
